CYP2C9 inh: blockers of cytochrome P450 2C9 activity – biochemical, luminescence, ADME assay, primary screen. P11712. CYP2C9 Supersomes, luciferin-H conversion. inhibition, % at 5 µM. 96,000 tested, 20% active. AID 777, 2007;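 active means blocking of liver enzyme CYP2C9 beyond about 50% at 5 µM, limit read from the data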
Target sequence (P11712 whole entry, looked up): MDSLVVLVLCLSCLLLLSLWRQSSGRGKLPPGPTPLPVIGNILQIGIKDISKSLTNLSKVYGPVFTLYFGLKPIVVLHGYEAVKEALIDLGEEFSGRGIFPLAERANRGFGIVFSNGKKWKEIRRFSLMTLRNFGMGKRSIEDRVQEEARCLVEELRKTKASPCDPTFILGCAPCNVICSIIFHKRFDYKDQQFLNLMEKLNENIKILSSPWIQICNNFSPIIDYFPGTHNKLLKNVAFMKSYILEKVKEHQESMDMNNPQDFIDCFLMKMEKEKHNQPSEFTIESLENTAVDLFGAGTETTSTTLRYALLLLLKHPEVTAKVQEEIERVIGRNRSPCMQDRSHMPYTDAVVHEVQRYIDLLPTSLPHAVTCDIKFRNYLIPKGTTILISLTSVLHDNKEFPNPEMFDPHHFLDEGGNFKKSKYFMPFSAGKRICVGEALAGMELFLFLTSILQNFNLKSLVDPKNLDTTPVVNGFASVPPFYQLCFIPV
CYP2C19 inh: blockers of cytochrome P450 2C19 activity – biochemical, luminescence, ADME assay, primary screen; P33261; CYP2C19 Supersomes, luciferin-H EGE luminescence, 30 min; inhibition, % at 5 µM; 96,000 tested, 21% active; AID 778, 2007;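 active means CYP2C19 inhibition above a set limit at 5 µM in the primary screen, cut at about 50% in these data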;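 further: plate controls were negative control wells for no effect and 2.5 mM tranylcypromine positive control for full effect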
CYP2C19 activ: human CYP2C19 activators, primary screen, biochemical, luminescence | activation factor at 5 µM | 96,000 tested, under 10 active | Cytochrome P450 2C19 (Homo sapiens), P33261 | recombinant CYP2C19, luciferin-H EGE luminescence; stronger effect = higher value; 0 = fully inhibited enzyme, 1 = untreated enzyme;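 active means activation factor of at least 2 at 5 µM in the primary screen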;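 further: 0 = wells with 2.5 mM tranylcypromine and 1 = vehicle-only wells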
CYP2C9 activ: human CYP2C9 activators, primary screen, biochemical, luminescence | Cytochrome P450 2C9 (Homo sapiens), P11712 | recombinant CYP2C9, luciferin-H conversion; stronger effect = higher value; factor 1 = untreated enzyme, 0 = blocked | activation factor at 5 µM | 96,000 tested, 1.4% active;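 active means activation factor of 2 or more for CYP2C9 at a 5 µM dose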;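 further: 0 = sulfaphenazole-blocked wells and 1 = vehicle-only wells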
Measles CPE: compounds protecting cells from measles virus cytopathic effect, primary screen, measles RdRp inhibitor project, single point, MLSMR library, absorbance; Measles virus-infected cells, CPE protection; 140,000 tested, 1.5% active; AID 841, 2007; protection (pct of control), % at 4 µM; in the data active means protection mostly above about 24%, no sharp cut-off; inactive means mostly below about 26%
An asterisk follows results filed as active; . = no result given. Shown are actives, neighbours in structure and some others; about 22% of the full set was active somewhere.

SMILES	CYP2C9 inh	CYP2C19 inh	CYP2C19 activ	CYP2C9 activ	Measles CPE
CCN(CC)CC#CC(C)OCOCC#CCOC (stereo unspecified)	-3.0	3.3	1	1	19.9
Cc1cc(C)cc(OCC(=O)N(Cc2cccs2)C2CCS(=O)(=O)C2)c1 (stereo unspecified)	54.0*	81.8*	0.2	0.5	7.5
CC(C)(C)c1ccc(C(=O)N/C(=C/c2cccs2)C(=O)NCc2ccco2)cc1	.	.	.	.	14.8
Cn1c(=O)cc(SCC(=O)NCc2cccnc2)c2ccccc21	.	.	.	.	6.8
CCCc1nc2sc3c(=O)n(N)cnc3c2c2c1CCCC2	.	.	.	.	24.9
CSC1=NCCN1C(=O)c1ccco1	18.8	3.2	1	0.8	9.8
C/C(N)=C(/C#N)C(=O)CSc1ccc2c(c1)OCCO2	18.9	94.9*	0.1	0.8	2.6
COc1cc(CNn2cnnc2)ccc1OCC(=O)NC(C)(C)C	-5.8	-10.9	1.1	1.1	8.5
Cn1nc(C(=O)N2CCOCC2)c([N+](=O)[O-])c1C(=O)N1CCOCC1	.	.	.	.	9.9
Cc1ccc(S(=O)(=O)N2CC(=NO)C2)cc1	-27.9	25.0	0.8	1.3	11.1
COc1ccccc1Oc1c(C)oc2cc(OC(=O)c3ccco3)ccc2c1=O	-21.8	-4.3	1	1.2	10.1
Clc1ccccc1-c1nnc2sc(-c3ccccn3)nn12	.	.	.	.	17.4
COc1ccc(OC)c(CN2CCN(C(=O)c3cccs3)CC2)c1	70.0*	90.9*	0.1	0.3	3.1
N#CC1=C2SCN(c3ccccc3)CN2C(=O)CC1c1c(Cl)cccc1Cl (stereo unspecified)	87.7*	14.7	0.9	0.1	19.1
CCC1CCCCN1C(=O)CSc1nnc(-c2c[nH]c3ccccc23)o1 (stereo unspecified)	-61.7	90.7*	0.1	1.6	5.1
O=S(=O)(Nc1nc2ccccc2nc1NCc1ccco1)c1ccccc1	97.5*	-20.7	1.2	0	3.4
COc1ccc(CCNC(=O)CSc2nncs2)cc1	.	.	.	.	5.1
O=C(OCc1cc2ccccc2[nH]c1=O)C1CCCCC1	95.7*	88.7*	0.1	0	7.7
O=C(/C=C/c1ccccc1)c1ccc2c3c(cccc13)CC2	.	.	.	.	7.7
CCN(CC)C(=O)CSCC(=O)Nc1ccccc1	-3.1	57.3*	0.4	1	5.1
O=C(c1ccc(S(=O)(=O)N2CCCCC2)cc1)N1CCN(c2ccccc2)CC1	-2.1	-17.7	1.2	1	18.2
O=C(CSc1ccccc1)NCCCN1CCOCC1	-6.0	1.6	1	1.1	1.9
CN(CC(=O)N1CCN(c2cccc(Cl)c2)CC1)S(=O)(=O)c1cccs1	80.7*	81.5*	0.2	0.2	14.1
CCOC(=O)C1CCN(C(=O)N(C)C)CC1	12.9	3.4	1	0.9	13.6
COc1ccc(N(CC(=O)NCc2cccc(OC)c2)S(=O)(=O)c2c(C)noc2C)cc1	63.5*	91.9*	0.1	0.4	16.9
SMILES	CYP2C9 inh	CYP2C19 inh	CYP2C19 activ	CYP2C9 activ	Measles CPE
Cc1ccc(-n2ncc(C#N)c2/N=C/N2CCOCC2)cc1	64.9*	85.3*	0.1	0.4	16.9
CCN1CCN(C(=S)Nc2cccc([N+](=O)[O-])c2)CC1	.	.	.	.	35.7
O=C(OCCNC(=O)c1cc2ccccc2oc1=O)c1cccnc1	7.5	9.6	0.9	0.9	10.6
S=C(c1ccc(-c2ccc(Cl)c(Cl)c2)o1)N1CCOCC1	88.8*	87.5*	0.1	0.1	1.2
CCS(=O)(=O)N1CCN(c2ccc(C(=O)NC3C4CC5CC(C4)CC3C5)cc2[N+](=O)[O-])CC1 (stereo unspecified)	.	.	.	.	7.8
O=C(O)c1cccc2c1C(=O)N(Cc1ccncc1)C2	6.3	-1.7	1	0.9	72.0*
CCCCN1C(=O)C(NC(C)=O)c2cc(Br)ccc21 (stereo unspecified)	23.7	78.7*	0.2	0.8	14.4
CC(=O)/C(C#N)=C1\NC(=O)C(Cc2ccc(C)c(C)c2)S1 (stereo unspecified)	94.4*	-5.4	1.1	0.1	68.5*
